Outcome and AC50 data for nine compounds are collected here from PubChem BioAssay (EPA / NIEHS).

The target of assay [1] is Nuclear respiratory factor 1 (Homo sapiens) (UniProt Q16656). The experiment in a line: ATG_NRF1_CIS: Attagene CIS-FACTORIAL HepG2 Assay for human Nuclear Respiratory Factor 1 (NRF1) Orphan Gene (AID 2282987). The conditions noted are these: HepG2 NRF1 cis-element reporter, Attagene multiplex; actives raise or lower the signal. Put shortly:
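Human hepatoma HepG2 cells carrying transfected promoter-regulated reporter units were incubated with test chemicals for 24 h. Reporter transcripts were measured by RT-PCR plus capillary electrophoresis, and endpoints derived by bidirectional fitting with DMSO as baseline.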

The target of assay [2] is Myc proto-oncogene protein (Homo sapiens) (UniProt P01106). The experiment in a line: ATG_Myc_CIS: Attagene CIS-FACTORIAL HepG2 Assay for human Myelocytomatosis (Myc) Proto-Oncogene Transcription Factor (AID 2282990). The following applies: HepG2, Attagene cis-reporter transcription factor activity; actives raise or lower the signal. Put shortly: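 Cells of the HepG2 human liver line bear multiple cis-driven reporter transcription units. Reporter mRNA after 24 h exposure is reverse-transcribed, amplified, labelled and resolved by capillary electrophoresis, with gain- or loss-of-signal fitting relative to DMSO.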
Chain of Myc proto-oncogene protein (Homo sapiens) (P01106 whole entry, looked up): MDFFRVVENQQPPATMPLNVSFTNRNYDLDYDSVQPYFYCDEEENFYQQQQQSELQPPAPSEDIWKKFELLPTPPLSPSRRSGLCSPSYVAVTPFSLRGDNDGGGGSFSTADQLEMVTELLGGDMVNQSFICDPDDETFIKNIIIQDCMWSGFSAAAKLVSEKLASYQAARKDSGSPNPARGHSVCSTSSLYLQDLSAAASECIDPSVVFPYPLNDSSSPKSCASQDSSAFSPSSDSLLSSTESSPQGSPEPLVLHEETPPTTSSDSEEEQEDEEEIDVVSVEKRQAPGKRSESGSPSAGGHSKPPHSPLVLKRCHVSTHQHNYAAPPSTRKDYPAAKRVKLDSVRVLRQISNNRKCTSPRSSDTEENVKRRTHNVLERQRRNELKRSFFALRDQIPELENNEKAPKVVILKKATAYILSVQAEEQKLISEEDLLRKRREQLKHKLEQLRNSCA

Assay [3] is described as follows: ATG_NF_kB_CIS: Attagene CIS-FACTORIAL HepG2 Assay for human Nuclear Factor Kappa B (NF-kB) (AID 2282991). The following applies: HepG2 Attagene cis-factorial NF-kB reporter mRNA; actives raise or lower the signal. The essentials: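 Multiplexed cis-reporter assay in transiently transfected HepG2. 24 h treatment; RNA isolated, RT-PCR, labelled fragments resolved by CE. DMSO baseline.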

The nature of assay [4]: ATG_NRF2_ARE_CIS: Attagene CIS-FACTORIAL HepG2 Assay for human Nuclear Factor Erythroid 2 Related Factor 2 (NFR2) response to Antioxidant Response Elements (ARE) (AID 2282992).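 On AC50: reporter mRNA level measured by RT-PCR and capillary electrophoresis fluorescence.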 The following applies: HepG2 Attagene ARE/NRF2 reporter, transcription factor activity; actives raise or lower the signal. The essentials:
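Cis-factorial assay: transfected HepG2 reporter library, 24 h dosing, mRNA readout via RT-PCR/CE; DMSO-referenced bidirectional analysis.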

Assay [5] in a line: ATG_Oct_MLP_CIS: Attagene CIS-FACTORIAL HepG2 Assay for human Octamer-Binding Transcription Factor (Oct) (AID 2282993). The following applies: HepG2 Attagene cis-factorial Oct reporter, mRNA; actives raise or lower the signal. The essentials: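 HepG2 cells transiently transfected with cis-element-driven reporter transcription units (endogenous TF activity); 24 h compound exposure. Reporter mRNA quantified by RT-PCR, 6-FAM labelling, HpaI digestion and capillary electrophoresis; bidirectional fit versus DMSO baseline.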

In assay [6] the target is human Retinoic Acid Receptor beta (RARb), RARB (gene 5915) (UniProt P10826). The experiment in a line: ATG_RARb_TRANS: Attagene TRANS-FACTORIAL HepG2 Assay for human Retinoic Acid Receptor beta (AID 2283004; active means hit-call score of the fitted dose curve at least 0.9, where 1 is the maximum). Put shortly:
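Readout is reporter mRNA induction: RNA reverse-transcribed, PCR-amplified, FAM-labelled, HpaI-cut and resolved by capillary electrophoresis. Transiently transfected HepG2 cells carrying exogenous NR–Gal4 chimeras were dosed for 24 h; activity fitted upward relative to DMSO.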

The target in assay [7] is Peroxisome proliferator-activated receptor gamma (Homo sapiens) (UniProt P37231). As to the kind of experiment: ATG_PPARg_TRANS: Attagene TRANS-FACTORIAL HepG2 Assay for human Peroxisome Proliferator-activated Receptor-gamma (PPARg) (AID 2283007; active means hit-call score of the fitted dose curve at least 0.9, where 1 is the maximum). The essentials:
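Human hepatoma HepG2, transient MRTU transfection, 24 h treatment. mRNA reporter signal by RT-PCR plus capillary electrophoresis, fluorescence detection; fitted for increase over DMSO negative control.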

The target of assay [8] is Nuclear receptor subfamily 1 group I member 2 (Homo sapiens) (UniProt O75469). The experiment in a line: ATG_PXR_TRANS: Attagene TRANS-FACTORIAL HepG2 Assay for human Pregnane X Receptor (PXR) (AID 2283008; active means hit-call score of the fitted dose curve at least 0.9, where 1 is the maximum). Put shortly:
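Fluorescence intensity of FAM-labelled, HpaI-digested reporter amplicons, separated by capillary electrophoresis, quantifies induction. HepG2 cells with PXR-Gal4 trans-reporter system were exposed 24 h; DMSO defines baseline.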

Assay [9] in a line: ATG_NFI_CIS: Attagene CIS-FACTORIAL HepG2 Assay for human Nuclear Factor I (NFI) (AID 2282989). The conditions noted are these: HepG2 cis-regulatory reporter, NFI response element transcription; actives raise or lower the signal. Put shortly:
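Endogenous TF activity in HepG2 cells transiently transfected with cis-element-driven multiplexed reporter units, read 24 h after dosing. Reporter mRNA quantified by RT-PCR, 6-FAM labelling, HpaI digestion and capillary electrophoresis; bidirectional fit versus DMSO.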

In assay [10] the target is Cellular tumor antigen p53 (Homo sapiens) (UniProt P04637). As to the kind of experiment: ATG_p53_CIS: Attagene CIS-FACTORIAL HepG2 Assay for human p53 Transcription Factor (AID 2282994). The conditions noted are these: HepG2 p53 cis-element reporter, Attagene mRNA; actives raise or lower the signal. The essentials: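 Using HepG2 hepatoma cells carrying cis-acting multiplexed reporters, mRNA induction is detected after a 24 h exposure. Gain- and loss-of-signal responses are fitted relative to DMSO-treated cells.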
Chain of Cellular tumor antigen p53 (Homo sapiens) (P04637 whole entry, looked up): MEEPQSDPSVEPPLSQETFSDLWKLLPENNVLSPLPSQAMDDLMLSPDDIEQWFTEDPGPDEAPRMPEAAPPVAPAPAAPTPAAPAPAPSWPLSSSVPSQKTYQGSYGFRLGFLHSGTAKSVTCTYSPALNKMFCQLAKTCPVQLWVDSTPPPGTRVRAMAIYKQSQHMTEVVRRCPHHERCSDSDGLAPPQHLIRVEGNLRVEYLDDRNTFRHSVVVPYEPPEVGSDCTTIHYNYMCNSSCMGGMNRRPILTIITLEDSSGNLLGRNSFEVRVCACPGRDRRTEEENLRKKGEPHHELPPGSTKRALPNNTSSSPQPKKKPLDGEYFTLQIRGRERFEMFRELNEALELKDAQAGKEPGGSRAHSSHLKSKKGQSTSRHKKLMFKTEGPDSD

Assay [11] can be described thus: BSK_3C_TissueFactor: BioMAP Diversity Plus: 3C Assay for Tissue Factor Biomarker Activity (AID 2282997). The following applies: BioMAP 3C HUVEC, tissue factor biomarker readout; actives raise or lower the signal. Put shortly: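 Human vascular primary cells (umbilical vein endothelium) received test chemical; Tissue Factor was determined by ELISA at 24 h, and both gain and loss of signal versus DMSO were fitted.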

Assay [12] can be described thus: BSK_3C_uPAR: BioMAP Diversity Plus: 3C Assay for Urokinase-type plasminogen activator receptor (uPAR) Biomarker Activity (AID 2282998). The conditions noted are these: BioMAP 3C HUVEC, uPAR biomarker ELISA; actives raise or lower the signal. Put shortly: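 Primary human umbilical vein endothelial cells, 3C system; surface uPAR measured by ELISA 24 h after dosing. Cytotoxicity via SRB total protein in parallel cultures; bidirectional fit against DMSO.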

Assay [13] is described as follows: BSK_3C_VCAM1: BioMAP Diversity Plus: 3C Assay for Vascular cell adhesion molecule 1 (VCAM1) Biomarker Activity (AID 2282999). The following applies: BioMAP 3C HUVEC, VCAM1 ELISA, cytokine-stimulated; actives raise or lower the signal. The essentials: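 Endothelial cells from human umbilical vein are treated with test chemical. At 24 h, VCAM-1 is measured by ELISA, and responses in either direction are fitted relative to DMSO.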

A short description of assay [14]: BSK_4H_Eotaxin3: BioMAP Diversity Plus: 4H Assay for Eotaxin 3 Biomarker Activity (AID 2283000).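 On Outcome: CCL26 protein level quantified by ELISA in parallel with SRB cytotoxicity check.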 The conditions noted are these: primary human endothelial cells (HUVEC); actives raise or lower the signal. Put shortly:
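Readout is Eotaxin-3 (CCL26) level by ELISA in primary human umbilical vein endothelial cells harvested 24 h after chemical exposure; activity fitted in both directions against DMSO control.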

In assay [15] the target is human Peroxisome Proliferator-activated Receptor alpha (PPARa), PPARA (gene 5465) (UniProt Q07869). The experiment in a line: ATG_PPARa_TRANS: Attagene TRANS-FACTORIAL HepG2 Assay for human Peroxisome Proliferator-activated Receptor alpha (PPARa) (AID 2283001; active means hit-call score of the fitted dose curve at least 0.9, where 1 is the maximum;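 on AC50: potency for gain of reporter signal over DMSO so agonist or activator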). The essentials:
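Read-out is fluorescence of reporter cDNA fragments resolved by capillary electrophoresis after RT-PCR. Human HepG2 liver cells carried transfected PPARa-Gal4 chimera and GAL4-UAS reporter units, treated 24 h; activity scored as increase over DMSO.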

The target of assay [16] is human Peroxisome Proliferator-activated Receptor delta (PPARd), PPARD (gene 5467) (UniProt Q03181). As to the kind of experiment: ATG_PPARd_TRANS: Attagene TRANS-FACTORIAL HepG2 Assay for human Peroxisome Proliferator-activated Receptor delta (PPARd) (AID 2283002; active means hit-call score of the fitted dose curve at least 0.9, where 1 is the maximum). Put shortly: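 Cell-based TRANS reporter: HepG2, transient MRTU transfection, 24 h exposure. Readout = reporter mRNA (RT-PCR/CE, 6-FAM). Gain-of-signal fit vs DMSO control.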
Chain of human Peroxisome Proliferator-activated Receptor delta (PPARd), PPARD (gene 5467) (Q03181 whole entry, looked up): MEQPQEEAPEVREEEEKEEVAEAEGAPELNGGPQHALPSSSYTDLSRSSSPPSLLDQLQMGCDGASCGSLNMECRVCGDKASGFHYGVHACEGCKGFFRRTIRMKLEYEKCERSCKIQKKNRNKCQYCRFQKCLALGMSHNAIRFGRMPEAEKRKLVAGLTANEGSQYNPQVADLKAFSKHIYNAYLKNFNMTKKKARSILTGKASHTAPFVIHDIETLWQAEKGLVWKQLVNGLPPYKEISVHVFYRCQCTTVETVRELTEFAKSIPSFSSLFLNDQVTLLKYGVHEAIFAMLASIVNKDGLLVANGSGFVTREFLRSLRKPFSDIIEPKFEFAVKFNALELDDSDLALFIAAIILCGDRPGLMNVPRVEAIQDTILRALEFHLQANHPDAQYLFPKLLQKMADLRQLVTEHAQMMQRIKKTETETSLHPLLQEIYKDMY

Read-out in assay [17]: Intercellular Adhesion Molecule 1 (ICAM1), ICAM1 (gene 3383)
The experiment in a line: BSK_3C_ICAM1: BioMAP Diversity Plus: 3C Assay for Intercellular Adhesion Molecule 1 (ICAM1) Biomarker Activity (AID 2283003). The following applies: primary human endothelial cells (HUVEC); actives raise or lower the signal. Put shortly:
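HUVEC primary cells stimulated under 3C conditions; ICAM1 measured by ELISA 24 h after compound dosing. Curves fitted bidirectionally against the DMSO baseline. Overt cytotoxicity checked by SRB staining of parallel cultures.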

The nature of assay [18]: BSK_3C_Proliferation: Cell Proliferation Assessment in the BioMAP Diversity Plus: 3C Assay (AID 2283006).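 On AC50: potency may reflect either rise or fall in cell number versus DMSO.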 The following applies: primary human endothelial cells (HUVEC). Put shortly:
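Subconfluent HUVEC (3C system) cultured with chemical; relative cell number read at 48 h by sulforhodamine B total-protein staining (0.1% SRB after 10% TCA fixation, 560 nm). Bidirectional fit relative to DMSO.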

The target in assay [19] is human Retinoic Acid Receptor gamma (RARg), RARG (gene 5916) (UniProt P13631). The experiment in a line: ATG_RARg_TRANS: Attagene TRANS-FACTORIAL HepG2 Assay for human Retinoic Acid Receptor gamma (RARg) (AID 2283009; active means hit-call score of the fitted dose curve at least 0.9, where 1 is the maximum). The essentials: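 HepG2 transiently transfected with GAL4-UAS reporter units and chimeric NR-Gal4 constructs; 24 h compound exposure. Reporter mRNA quantified by RT-PCR, FAM labeling, HpaI digestion and capillary electrophoresis; gain-of-signal versus DMSO.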
Chain of human Retinoic Acid Receptor gamma (RARg), RARG (gene 5916) (P13631 whole entry, looked up, the tested form may be a part): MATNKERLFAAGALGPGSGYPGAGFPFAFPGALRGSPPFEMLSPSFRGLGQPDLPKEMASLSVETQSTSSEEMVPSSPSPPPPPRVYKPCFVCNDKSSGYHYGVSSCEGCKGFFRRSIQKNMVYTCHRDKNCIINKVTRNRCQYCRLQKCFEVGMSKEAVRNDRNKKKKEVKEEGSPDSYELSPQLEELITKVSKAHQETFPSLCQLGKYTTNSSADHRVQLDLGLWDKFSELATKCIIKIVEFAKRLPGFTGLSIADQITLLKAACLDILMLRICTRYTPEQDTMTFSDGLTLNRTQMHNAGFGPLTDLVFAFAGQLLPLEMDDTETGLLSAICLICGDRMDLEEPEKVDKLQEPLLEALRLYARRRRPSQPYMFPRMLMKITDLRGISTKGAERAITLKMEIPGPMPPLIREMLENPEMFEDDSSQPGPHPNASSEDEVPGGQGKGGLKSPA

The target in assay [20] is Retinoic acid receptor alpha (Homo sapiens) (UniProt P10276). The experiment in a line: ATG_RARa_TRANS: Attagene TRANS-FACTORIAL HepG2 Assay for human Retinoic Acid Receptor alpha (RARa) (AID 2283005; active means hit-call score of the fitted dose curve at least 0.9, where 1 is the maximum). The essentials:
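Reporter transcripts, measured by RT-PCR with fluorescent labeling and capillary electrophoresis after 24 h dosing, reflect activity of an exogenous human RARa–GAL4 fusion in transiently transfected HepG2. Fitted for increase relative to DMSO.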

SMILES strings stand for the structures. Values joined by “and” are separate entries in the source; they are usually repeats but may differ in a detail not shown here. Identical values can stand only once. Inconclusive results are not listed. More than one record can exist for a structure, and the calls need not agree. Active and inactive are the calls of the source. How the source made its calls, unless noted: active means hit-call score of the fitted dose curve at least 0.9, where 1 is the maximum; inactive means score below 0.9.

Chain of human Peroxisome Proliferator-activated Receptor alpha (PPARa), PPARA (gene 5465) (Q07869 whole entry, looked up, the tested form may be a part): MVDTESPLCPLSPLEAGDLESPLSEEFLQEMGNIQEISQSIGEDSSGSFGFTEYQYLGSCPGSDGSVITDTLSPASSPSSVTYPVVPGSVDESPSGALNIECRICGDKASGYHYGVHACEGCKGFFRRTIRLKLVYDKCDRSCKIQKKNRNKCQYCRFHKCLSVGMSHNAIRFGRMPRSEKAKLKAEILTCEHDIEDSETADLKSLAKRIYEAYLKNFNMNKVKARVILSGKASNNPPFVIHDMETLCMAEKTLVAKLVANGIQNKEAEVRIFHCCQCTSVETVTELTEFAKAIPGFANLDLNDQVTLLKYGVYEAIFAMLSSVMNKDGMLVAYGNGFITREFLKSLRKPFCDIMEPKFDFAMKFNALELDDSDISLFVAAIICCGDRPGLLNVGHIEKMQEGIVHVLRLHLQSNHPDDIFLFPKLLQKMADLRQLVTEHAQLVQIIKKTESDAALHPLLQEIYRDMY
Chain of Nuclear receptor subfamily 1 group I member 2 (Homo sapiens) (O75469 whole entry, looked up, the tested form may be a part): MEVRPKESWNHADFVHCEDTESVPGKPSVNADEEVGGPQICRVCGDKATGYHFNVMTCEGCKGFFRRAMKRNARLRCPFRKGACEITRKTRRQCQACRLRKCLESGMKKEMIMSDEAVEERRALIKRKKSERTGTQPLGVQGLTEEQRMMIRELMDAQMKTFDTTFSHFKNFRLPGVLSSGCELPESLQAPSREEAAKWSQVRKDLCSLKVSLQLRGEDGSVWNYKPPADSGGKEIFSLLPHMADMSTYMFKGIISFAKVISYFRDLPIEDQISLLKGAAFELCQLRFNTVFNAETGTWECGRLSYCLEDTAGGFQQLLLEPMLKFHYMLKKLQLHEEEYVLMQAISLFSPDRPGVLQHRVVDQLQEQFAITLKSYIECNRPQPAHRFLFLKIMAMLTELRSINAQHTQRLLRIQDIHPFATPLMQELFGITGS
Chain of Nuclear respiratory factor 1 (Homo sapiens) (Q16656 whole entry, looked up): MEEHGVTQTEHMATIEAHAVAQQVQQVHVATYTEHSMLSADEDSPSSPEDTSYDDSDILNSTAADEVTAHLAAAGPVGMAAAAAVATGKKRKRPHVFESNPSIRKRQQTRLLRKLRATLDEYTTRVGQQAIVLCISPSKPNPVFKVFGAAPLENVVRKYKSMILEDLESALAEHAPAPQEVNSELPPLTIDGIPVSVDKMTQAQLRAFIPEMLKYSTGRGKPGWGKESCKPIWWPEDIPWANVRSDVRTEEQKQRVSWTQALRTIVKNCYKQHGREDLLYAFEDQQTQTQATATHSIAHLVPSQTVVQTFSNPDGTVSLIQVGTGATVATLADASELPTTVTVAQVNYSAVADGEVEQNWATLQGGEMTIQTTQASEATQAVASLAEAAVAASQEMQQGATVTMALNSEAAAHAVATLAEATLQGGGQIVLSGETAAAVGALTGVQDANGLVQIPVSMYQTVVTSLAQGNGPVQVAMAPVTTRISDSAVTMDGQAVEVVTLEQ
Chain of human Retinoic Acid Receptor beta (RARb), RARB (gene 5915) (P10826 whole entry, looked up, the tested form may be a part): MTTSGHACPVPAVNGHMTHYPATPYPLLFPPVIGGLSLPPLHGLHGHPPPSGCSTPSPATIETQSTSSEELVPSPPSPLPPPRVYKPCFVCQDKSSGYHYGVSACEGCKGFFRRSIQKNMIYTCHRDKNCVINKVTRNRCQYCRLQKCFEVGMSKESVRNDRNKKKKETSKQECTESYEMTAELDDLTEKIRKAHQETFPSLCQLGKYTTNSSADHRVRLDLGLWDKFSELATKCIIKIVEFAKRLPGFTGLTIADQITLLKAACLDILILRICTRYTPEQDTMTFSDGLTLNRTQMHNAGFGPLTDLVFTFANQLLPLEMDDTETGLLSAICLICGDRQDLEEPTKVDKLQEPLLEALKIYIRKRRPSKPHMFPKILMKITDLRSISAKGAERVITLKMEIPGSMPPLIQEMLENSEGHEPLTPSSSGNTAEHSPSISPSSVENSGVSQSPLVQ
Chain of Peroxisome proliferator-activated receptor gamma (Homo sapiens) (P37231 whole entry, looked up): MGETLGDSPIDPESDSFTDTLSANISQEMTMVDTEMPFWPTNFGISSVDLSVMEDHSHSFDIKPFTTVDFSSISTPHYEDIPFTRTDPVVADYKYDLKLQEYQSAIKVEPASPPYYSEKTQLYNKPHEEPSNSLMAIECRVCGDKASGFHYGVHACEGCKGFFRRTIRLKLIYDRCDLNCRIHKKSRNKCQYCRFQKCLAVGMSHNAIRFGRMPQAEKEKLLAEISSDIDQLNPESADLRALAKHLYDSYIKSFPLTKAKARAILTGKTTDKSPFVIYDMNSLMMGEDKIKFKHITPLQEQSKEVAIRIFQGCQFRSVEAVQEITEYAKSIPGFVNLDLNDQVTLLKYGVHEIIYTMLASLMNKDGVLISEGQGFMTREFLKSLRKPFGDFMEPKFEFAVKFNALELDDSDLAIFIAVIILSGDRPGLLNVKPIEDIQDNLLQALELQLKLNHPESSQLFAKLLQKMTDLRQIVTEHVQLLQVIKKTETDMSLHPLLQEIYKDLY
Chain of Retinoic acid receptor alpha (Homo sapiens) (P10276 whole entry, looked up, the tested form may be a part): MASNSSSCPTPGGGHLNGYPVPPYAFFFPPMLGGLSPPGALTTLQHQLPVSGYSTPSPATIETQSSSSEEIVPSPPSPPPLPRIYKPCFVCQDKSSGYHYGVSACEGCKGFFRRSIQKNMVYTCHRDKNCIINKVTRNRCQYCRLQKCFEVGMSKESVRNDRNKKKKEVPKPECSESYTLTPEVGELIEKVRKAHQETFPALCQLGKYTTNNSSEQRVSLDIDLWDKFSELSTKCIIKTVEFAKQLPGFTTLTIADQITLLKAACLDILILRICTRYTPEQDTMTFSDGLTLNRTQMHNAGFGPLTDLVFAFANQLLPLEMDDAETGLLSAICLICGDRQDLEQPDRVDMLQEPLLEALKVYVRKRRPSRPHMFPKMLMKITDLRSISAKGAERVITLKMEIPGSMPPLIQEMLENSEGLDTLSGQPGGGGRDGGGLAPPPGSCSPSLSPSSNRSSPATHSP

`CC(C)c1ccccc1N`: the compound was classed as inactive in assay [1], in assay [2], in [3], in [4], in assay [5] and in [6]. The compound was classed as inactive in [7] and in assay [8].

As for `O=C(O)C=C(C(F)(F)F)C(F)(F)F`, the compound was called inactive in assay [9], in [2], in [3], in assay [5], in assay [10] and in assay [11]. The outcome in [12], in assay [14], in assay [15], in assay [16], in assay [17] and in assay [18] was inactive. The compound was classed as inactive in assay [7], in assay [8] and in assay [19]. Also, the AC50 in assay [3] is 68.2 µM (active); in assay [4], 1.89 µM (active) and 3.02 µM (active); in [13], 22.4 µM (active) and 8.91 µM (active); in [18], 27 µM (active).

`FC(F)(F)C(F)(F)C(F)(F)C(F)(F)C(F)(F)C(F)(F)C(F)(F)Br`: the outcome in [1], in assay [2], in assay [3], in [4], in assay [10] and in assay [11] was inactive. For the same compound, the result in assay [12], in assay [13], in [14], in [16], in [17] and in assay [20] was inactive. Also, the result in [18], in [7], in assay [8] and in [19] was inactive.

As to `CCCCOc1ccc(N)cc1`, the outcome in assay [1], in assay [2], in assay [3], in assay [4], in assay [5] and in assay [7] was inactive. Besides, the result in assay [8] was inactive.

As for `COC(=O)C1CCC(C(=O)OC)CC1` (stereo not drawn), the outcome in [9], in assay [2], in assay [3], in [4], in assay [16] and in assay [6] was inactive. The call in assay [7], in [8] and in assay [19] was inactive. Also, the AC50 in [4] is 163 µM (active).

For the compound `O=C(C=Cc1ccccc1)OCC=Cc1ccccc1`, the outcome in assay [1], in assay [9], in assay [2], in assay [10], in assay [15] and in assay [16] was inactive. In addition, the AC50 was 2.64 µM (active) in assay [4], 0.641 µM (active) in assay [7] and 23.9 µM (active) in [8].

In the case of `C#C[C@]1(O)CC[C@H]2[C@@H]3CCc4cc(OC)ccc4[C@H]3CC[C@@]21C`, the compound was classed as inactive in [1], in assay [9], in [2], in assay [3], in [11] and in [12]. Further, the result in assay [17], in assay [6], in assay [7] and in assay [19] was inactive. The AC50 in [4] was 18 µM (active); in assay [14], 2.22 µM (active); in [18], 31.1 µM (active); in [8] it was 4.66 µM (active).

Take `O=C(O)C(F)(F)C(F)(F)F`: the result in assay [1], in assay [2], in assay [3], in assay [4], in [10] and in assay [11] was inactive. Besides, the result in assay [12], in [14], in [16], in assay [17], in assay [20] and in assay [18] was inactive. The call in assay [7] and in assay [8] was inactive.

With `CCCCOCCOCCOC(=O)CCCCC(=O)OCCOCCOCCCC`, the result in assay [1], in [9], in assay [2], in assay [3], in [4] and in assay [11] was inactive. The outcome in assay [12], in assay [14], in [16], in assay [17], in assay [20] and in [18] was inactive. For the same compound, the compound was classed as inactive in assay [7], in assay [8] and in [19]. Besides, the AC50 in assay [15] was 37.7 µM (active).
